A selection: hits, their analogues and other compounds. The true share with any hit is near 3.9%.
CCHFV vOTU inh: CCHFV vOTU protease inhibitors, primary screen, biochemical, Pep-AMC substrate, fluorescence. Crimean-Congo hemorrhagic fever virus L polyprotein viral ovarian tumor (vOTU) protease …. inhibition, % at 11.5 µM. 370,000 compounds, 0.55% hits
Mtb FBA inh: Mtb FBA enzyme inhibitors, primary screen, biochemical, fluorescence, strain H37Rv; purified M. tuberculosis FBA, fluorescence read-out; inhibition, % at 1 µM; 360,000 compounds, 2.3% hits; in the data active = inhibition above about 27%
Target sequence (P9WQA3 whole entry, looked up): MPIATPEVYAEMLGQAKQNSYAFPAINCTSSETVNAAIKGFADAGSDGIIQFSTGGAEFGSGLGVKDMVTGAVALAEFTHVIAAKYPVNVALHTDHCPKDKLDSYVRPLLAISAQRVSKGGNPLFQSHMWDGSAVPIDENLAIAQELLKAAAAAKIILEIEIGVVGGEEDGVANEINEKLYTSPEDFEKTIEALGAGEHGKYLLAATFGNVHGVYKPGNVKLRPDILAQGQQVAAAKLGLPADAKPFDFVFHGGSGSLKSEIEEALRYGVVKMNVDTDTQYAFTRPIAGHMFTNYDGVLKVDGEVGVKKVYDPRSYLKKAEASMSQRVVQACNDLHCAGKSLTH
BH1578 lux ind: inducers of Vibrio cholerae quorum light production without autoinducers, primary screen, BH1578 luxS cqsA deficient, single point; 350,000 compounds, 0.16% hits; V. cholerae BH1578 lux reporter, luminescence, 6 h; AID 588436, 2011; activation, % at 18.7 µM; in the data active = activation mostly above about 9.7%, no sharp cut-off
GDH-TPI inh: GDH-TPI coupling enzyme inhibitors, primary screen, artefact control for M. tuberculosis FBA inhibitor project, biochemical, absorbance, full deck; GDH-TPI coupled enzyme counterscreen, NADH absorbance; 360,000 compounds, 1.2% hits; AID 588335, 2011; inhibition, % at 4.8 µM
Of the large screens only hits and unclear results are named; the others gave an inactive call. Rule as the data show it, unless noted: active = inhibition above about 30%; inactive = the rest.

CC(Oc1cccc(Cl)c1)c1ccnc2nc(/N=C/N(C)C)nn12 (centres undefined)	none
Cc1cc(C(=O)NN=Cc2ccc(-c3ccc(F)cc3)o2)c(C)o1	GDH-TPI inh 53.3
CCC(C)Sc1cc(-c2nc3ccc(C)cn3c2NCc2ccccc2)ccc1OC (centres undefined)	Mtb FBA inh 64
COc1cc2ccc(=O)oc2cc1O	Mtb FBA inh active
COc1cccc2sc(Nc3nc(-c4ccncc4)cs3)nc12	GDH-TPI inh 38
O=C(Nc1cc(Cl)cc(Cl)c1)c1coc(=O)c(Br)c1	Mtb FBA inh 136.5, GDH-TPI inh 32.4
CCOc1ccc(OCC)c(NS(=O)(=O)c2cn(C)cn2)c1	none
CCCCOC(=O)Nc1ccc(N(C)C)cc1	none
Cc1cc(/C=C(\C#N)C(=O)NCc2ccccc2)c(C)[nH]1	GDH-TPI inh 31
c1ccc2nc3c(nc2c1)OCC1CCCCN31 (centres undefined)	Mtb FBA inh 150
COc1cc([N+](=O)[O-])cc(/C=N/NC(=O)c2ccc(C)nc2)c1O	GDH-TPI inh 37
CN(C)c1ccc(/C=[N+](\[O-])C2N(c3ccccc3)C(=S)SC2(C)C)cc1 (centres undefined)	GDH-TPI inh 33.3
CCN(CC(=O)NCc1ccc(Cl)cc1)C(=O)CSc1cccc(C(F)(F)F)c1	none
CC1(C(=O)Nc2cccc(Oc3ccccc3)c2)Cc2c(-c3ccc4c(c3)OCO4)ccnc2O1 (centres undefined)	none
Cc1cc2nc(-c3ccccc3O)[nH]c2cc1C	Mtb FBA inh 157.1
COC(=O)c1sc(-c2ccc(Cl)cc2)cc1NC(=O)c1ccccc1C(=O)O	GDH-TPI inh 32
O=C(Nc1ccc2nc(-c3ccco3)c(-c3ccco3)nc2c1)N1CCN(c2ccccn2)CC1	CCHFV vOTU inh 30.0
COc1ccc(NC(=O)C2(C)CCN2Cc2ccc(SC)cc2)cc1OC (centres undefined)	none
O=C(Nc1nnc(SCc2ccc(Cl)cc2)s1)c1ccco1	GDH-TPI inh 32.1
CN=C(Nc1ccc(C(=O)OC)cc1)SC1CC(=O)N(c2ccccc2F)C1=O (centres undefined)	none
O=C(N/N=C/c1ccc(N2CCOCC2)cc1)c1ccc(NS(=O)(=O)c2cccs2)cc1	GDH-TPI inh 35
Cc1cc(C)n2nc3nc4c(cc3c2n1)CCCC4	Mtb FBA inh active
COc1cc(NC(=O)c2ccccc2F)c(OC)cc1NC(=O)CN1CCCCC1	none
COc1ccc(C(=O)NCCS(=O)(=O)NCc2ccc(C)cc2)cc1	none
CC12CCC(C/C1=N/O)C2(C)CBr (centres undefined)	none
C=CCNc1oc(/C=C/c2ccccc2)nc1C#N	Mtb FBA inh active, GDH-TPI inh 48
CCOc1ccc(NC(=O)Nc2cc(-c3ccccc3)sc2C(=O)OC)cc1	none
COc1ccc(C(=O)N/N=C\C(C)=C\c2ccccc2)cc1OC	GDH-TPI inh 51
COc1ccc(CC(=O)Nc2ccc3c(C(F)(F)F)cc(=O)oc3c2)cc1OC	none
CC(=Cc1ccccc1)C=C1SC(=S)N(CCCC(=O)Nc2ccc(C(=O)O)c(O)c2)C1=O	GDH-TPI inh 31
Cc1ccc(S(=O)(=O)NCCC(=O)N2CCOCC2)cc1C	none
COc1cc(/C=C2\N=C(c3c(-c4ccccc4)noc3C)OC2=O)ccc1OC(C)=O	none
O=C1CCCC2=C1C(c1ccc3c(c1)OCO3)c1c([nH]n(-c3ccccc3)c1=O)N2 (centres undefined)	GDH-TPI inh 37.2
COCCNC(=O)Cc1c(C)c2cc3c(cc2oc1=O)OC(C)(C)CC3	Mtb FBA inh 164.9
COc1ccc(-c2cn3cccnc3n2)cc1NC(=O)C1CC1	none (no result: CCHFV vOTU inh)
CCOC(=O)c1ccc(Nc2nc(C(=O)OCC)nc3ccccc23)cc1	GDH-TPI inh 35.0
COc1cc(/C=N/NC(=O)c2nc(C)cc(C)n2)ccc1O	GDH-TPI inh 37.1
COc1ccc(NC(=O)/C(=C/c2cccs2)NC(=O)c2ccco2)cc1	GDH-TPI inh 45
O=[N+]([O-])c1ccccc1-c1ccc(C(=S)N2CCCCC2)o1	none
O=C(N/N=C/c1ccc(N2CCOCC2)s1)c1ccc(NS(=O)(=O)c2cccs2)cc1	GDH-TPI inh 45
O=C(N/N=C/c1cccc([N+](=O)[O-])c1)c1cnccn1	none
Cc1ccc(-n2ncc(C(=O)N3CCc4ccccc4C3)c2NC(=O)c2ccco2)cc1C	none
COCCCNC(=O)c1c(N)n(-c2ccc(S(N)(=O)=O)cc2)c2nc3ccccc3nc12	Mtb FBA inh active
Cc1ccc(NC(=O)Cc2nnc(SCC(=O)Nc3nncs3)n2C)c(C)c1	none
COc1cccc(C=C2SC(=S)N(Cc3ccco3)C2=O)c1OC	none (no result: Mtb FBA inh, BH1578 lux ind, GDH-TPI inh)
O=C(Nc1nc2c(s1)CN(Cc1ccccc1)CC2)C1CCC1	none
CN(C)c1ccc(N=Cc2nc(-c3ccccc3)oc2O)cc1	none
COc1ccccc1OCc1cc(-c2ccccc2)no1	none
COc1ccc(OC)c([C@@H]2OCCC=C[C@H]2C)c1	none
CC(C)c1nc2oc3c(=O)[nH]cnc3c2c2c1CCC2	none
O=c1cc(C(F)(F)F)[nH]c2ccc(OC(F)(F)F)cc12	none
COc1ccc2cc(-c3ccccc3)c(=O)oc2c1	Mtb FBA inh active
Cc1cncc(NCc2cccc(Cl)c2)n1	Mtb FBA inh 118
Cc1ccc(S(=O)(=O)NC(C(=O)Oc2cc3oc(=O)cc(C)c3cc2Cl)C(C)C)cc1 (centres undefined)	Mtb FBA inh active
CCOC(=O)COc1cccc(C2NC(=O)c3ccccc3O2)c1 (centres undefined)	none
CN(C)C(=O)COc1ccc2cc(-c3ccccc3)c(=O)oc2c1	Mtb FBA inh active, GDH-TPI inh 53
N=c1oc2ccc3ccccc3c2cc1-c1nnc2n1CCCCC2	Mtb FBA inh active
COc1cccc(N(C)C(=O)[C@@H](C)[C@@H](O)c2ccc(C(C)=O)cc2)c1	none (no result: Mtb FBA inh, BH1578 lux ind, GDH-TPI inh)
CN(C)/C=C/C(=O)c1cccc(Oc2ncccn2)c1	none
Cc1coc2cc3oc(=O)c(Cc4ccccc4)c(C)c3cc12	none
O=C(O)c1nc(Cl)c(Cl)c(N/N=C/c2ccccc2C(F)(F)F)c1Cl	GDH-TPI inh 31
O=C(N/N=C/C(Cl)=C/c1ccccc1)c1ccccc1F	none
CCOc1cc(/C=C2\SC(=S)N(C(C(=O)O)c3ccccc3)C2=O)ccc1O (centres undefined)	GDH-TPI inh 37.5
CCn1c(SCC(=O)Nc2cccc3ccccc23)nnc1-c1cccs1	none (no result: Mtb FBA inh, BH1578 lux ind, GDH-TPI inh)
O=c1c2ccccc2oc2c1ccc1ccccc12	Mtb FBA inh 36.0 (no result: CCHFV vOTU inh)
Cc1cc(O)c2c(c1O)C(=O)[C@]13C(=C2O)C(=O)[C@@H]2[C@@H](O)[C@H]1[C@@H]1[C@H](O)[C@H]3C(=O)C3=C(O)c4c(O)cc(C)c(O)c4C(=O)[C@]312	none (no result: CCHFV vOTU inh)
Cc1c(CC(=O)N[C@H](C(=O)O)C(C)C)c(=O)oc2cc3c(cc12)CCC(C)(C)O3	Mtb FBA inh 153.0
CCOC(=O)c1ccc(-c2c(-c3ccccc3OC)sc3ccc(OC)cc23)cc1F	none
O=C(Nc1nccs1)c1cnc2sccn2c1=O	GDH-TPI inh 44.8
Cc1ccc(/C=N/NC(=O)c2c[nH]c3ccccc23)o1	GDH-TPI inh 59 (no result: CCHFV vOTU inh)
CCC(=O)Nc1ccccc1C(=O)OCC(=O)Nc1ccc(S(N)(=O)=O)cc1	none
CC(NC(=O)C1=CC=CN2CCS(=O)(=O)N=C12)c1ccc(Cl)c(Cl)c1 (centres undefined)	none
C=CCN1CCN(C(CCC)c2nnnn2Cc2ccco2)CC1 (centres undefined)	none
CC(=O)Nc1ccc(S(=O)(=O)NC(C)CCc2ccccc2)cc1 (centres undefined)	none
